Experimental data published in PubChem BioAssay (NCI).
Where “and” joins values, the source holds several entries; their conditions need not be identical. Identical values can stand only once. The panel holds about 79,000 compounds, 15% with a hit somewhere; the sample as a whole holds those more often. More than one record can exist for a structure, and the calls need not agree. Calls of active or inactive are those of the source. No stated cut-off is given here; in the data, active means growth inhibition above about 70%; inactive means the rest.

Experiment: NCI Yeast Anticancer Drug Screen. Data for the mlh1 rad18 strain (AID 175)
Conditions: S. cerevisiae mlh1 rad18 strain growth inhibition, stronger effect = higher value
Method: Growth inhibition of yeast strains with defined genetic alterations is measured as a screen for potential anti-cancer activity. Selected strains with alterations in DNA damage repair or cell cycle control were exposed to compounds and growth inhibition was measured relative to vehicle treated controls. The strain used in this assay is mlh1 rad18

[1] = at 5.0 µM (retest, dose inferred, filed as 0.5)
[2] = at 50.0 µM (retest, dose inferred, filed as 5.0)

| SMILES | growth inhibition [1] | growth inhibition [2] | growth inhibition (at 50.0 µM) |
| --- | --- | --- | --- |
| COc1ccc(N)c2c1C(=O)c1ccccc1C2=O | 27% (inactive) | 40% (inactive) | 77.5% (active) |
| NC(=O)N1c2ccccc2C=Cc2ccccc21 | 60% (inactive) | 100% (active) | -6.9% (inactive) |
| Cc1ccc(S(=O)(=O)N/N=C/C2(c3ccccc3)c3ccccc3-c3ccccc32)cc1 | 79% (active) | 91% (active) | 70.5% (active) |
| CCCCC1=NNC(=O)C1 | 53% (inactive) | 69% (inactive) | -34.6% (inactive) |
| COC(=O)c1ccc2c(c1)Cc1ccccc1-2 | -2% (inactive) | 6% (inactive) | 45.6% (inactive) |
| O=[N+]([O-])/C(C(Cl)=C(Cl)Cl)=C1/OCCS1 | 60% (inactive) | 100% (active) | 86.2% (active) |
| CCCCCC(=O)c1ccc(O)cc1O | 97% (active) | 99% (active) | 91.2% (active) |
| COc1ccc(SCc2cc(OC)ccc2OC)cc1 | -16% (inactive) | 67% (inactive) | 21.3% (inactive) |
| C=C1N(C)c2ccc(Cl)cc2C1(C)C | 57% (inactive) | 100% (active) | 88.9% (active) |
| CNc1ccc(Cc2c[nH]c3ccccc23)cc1 | 35% (inactive) | 79% (active) | 84.8% (active) |
| COc1ccc(/C=C(\NC(=O)c2ccccc2)C(=O)NN(C)c2ccnc3cc(Cl)ccc23)cc1OC | 0% (inactive) | 1% (inactive) | 87.1% (active) |
| COc1cc(N(C)C)ccc1/C=C\c1ccnc2ccccc12 | -8% (inactive) | 32% (inactive) | 2.15% (inactive) |
| COc1ccc(N2C(=O)CC(Cl)C2=O)cc1 (configuration not stated) | -137% (inactive) | 32% (inactive) | 97.1% (active) |
| CN(C)c1ccc(/C=C/c2ccnc3ccccc23)cc1N | -12% (inactive) and 5% (inactive) | 13% (inactive) and 97% (active) | 81.8% (active) and 0.6% (inactive) |
